Reference: PubChem BioAssay AID1159580 (chemical genetic matrix, 2015)
Several values for one entry are separate records, joined by “and”; a condition that tells them apart may be missing. Identical values can stand only once. The whole screen tested about 5,500 compounds, of which about 2,000 (36%) were called active. Not shown: some 18% with an inconclusive outcome. No stated cut-off is given here; in the data, active means normalized growth mostly below about 0.91 (no sharp cut-off); inconclusive means no clear call, values can overlap the other calls; inactive means mostly above about 0.92. The list shows a part of the results.

Test: chemical genetic growth profiling, strain panel (AID 1159580);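 further: tested at 20 µM; growth read once vehicle control cultures reached saturation at 30 °C; 1 = growth at the plate median or of vehicle wells; lower values mean less growth of the strain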
Conditions: S. cerevisiae deletion strains, growth OD

Measured: normalized growth

CC1(C)S[C@@H]2[C@H](NC(=O)[C@@H](N)c3ccc(O)cc3)C(=O)N2[C@H]1C(=O)O
inactive: locus YAL013W, strain DEP1, active compounds read low 1.01 | locus YAL021C, strain ccr4, active compounds read low 0.97 | locus YAL026C, strain drs2, active compounds read low 0.976 | locus YAL030W, strain snc1, active compounds read low 0.999 | locus YBL061C, strain skt5, active compounds read low 1.01 | locus YBR009C, strain hhf1, active compounds read low 0.951 | locus YBR021W, strain FUR4, active compounds read low 1 | locus YBR023C, strain chs3, active compounds read low 0.996 | locus YBR171W, strain sec66, active compounds read low 0.987 | locus YBR229C, strain ROT2, active compounds read low 1 | locus YBR231C, strain swc5, active compounds read low 1 | locus YBR279W, strain paf1, active compounds read low 0.99 | locus YCL011C, strain gbp2, active compounds read low 0.988 | locus YCL016C, strain dcc1, active compounds read low 0.992 | locus YCL029C, strain bik1, active compounds read low 1.01 | locus YCL069W, strain vba3, active compounds read low 0.989 | locus YCR088W, strain abp1, active compounds read low 0.983 | locus YDL005C, strain med2, active compounds read low 0.993 | locus YDL035C, strain GPR1, active compounds read low 1.02 | locus YDL040C, strain nat1, active compounds read low 0.995 | locus YDL074C, strain BRE1, active compounds read low 1.01 | locus YDL101C, strain DUN1, active compounds read low 1.01 | locus YDL185W, strain tfp1, active compounds read low 0.997 | locus YDL192W, strain arf1, active compounds read low 1 | locus YDR001C, strain nth1, active compounds read low 0.964 | locus YDR069C, strain doa4, active compounds read low 1.01 | locus YDR101C, strain arx1, active compounds read low 1 | locus YDR137W, strain rgp1, active compounds read low 0.938 | locus YDR159W, strain sac3, active compounds read low 0.991 | locus YDR162C, strain NBP2, active compounds read low 1.03 | locus YDR195W, strain ref2 0.98 | locus YDR297W, strain sur2, active compounds read low 0.998 | locus YDR318W, strain mcm21, active compounds read low 0.998 | locus YDR334W, strain swr1, active compounds read low 0.982 | locus YDR335W, strain msn5, active compounds read low 0.996 | locus YDR388W, active compounds read low 1.01 | locus YDR392W, strain spt3, active compounds read low 0.936 | locus YDR502C, strain sam2, active compounds read low 0.999 | locus YEL003W, strain gim4, active compounds read low 0.991 | locus YEL037C, strain rad23, active compounds read low 0.983 | locus YEL061C, strain CIN8 (second series), active compounds read low 0.988 | locus YEL061C, strain CIN8, active compounds read low 1.01 | locus YER015W, strain faa2, active compounds read low 0.998 | locus YER016W, strain bim1, active compounds read low 0.967 | locus YER110C, active compounds read low 1.01 | locus YER111C, strain swi4, active compounds read low 0.98 | locus YER155C, strain BEM2 (second series), active compounds read low 0.996 | locus YER155C, strain BEM2, active compounds read low 1 | locus YER167W, strain BCK2, active compounds read low 1.01 | locus YFR010W, strain ubp6, active compounds read low 0.987 | locus YGL078C, strain dbp3, active compounds read low 1 | locus YGL086W, strain mad1, active compounds read low 0.994 | locus YGL167C, strain pmr1, active compounds read low 1.01 | locus YGL173C, strain kem1, active compounds read low 1.02 | locus YGL227W, strain vid30, active compounds read low 1 | locus YGL240W, strain doc1, active compounds read low 1.02 | locus YGL248W, strain PDE1, active compounds read low 1.02 | locus YGL253W, strain hxk2, active compounds read low 0.99 | locus YGR078C, strain PAC10, active compounds read low 1 | locus YGR135W, strain pre9, active compounds read low 0.986 | locus YGR252W, strain gcn5, active compounds read low 0.954 | locus YHR013C, strain ard1, active compounds read low 1.03 | locus YHR027C, strain rpn1, active compounds read low 0.989 | locus YHR030C, strain SLT2, active compounds read low 1.01 and 1.03 | locus YHR079C, strain IRE1 (second series), active compounds read low 0.996 | locus YHR079C, strain IRE1, active compounds read low 1.06 | locus YHR094C, strain hxt1, active compounds read low 1 | locus YHR129C, strain ARP1, active compounds read low 1.01 | locus YHR142W, strain chs7, active compounds read low 0.982 | locus YHR200W, strain rpn10, active compounds read low 0.995 | locus YIL066C, strain RNR3, active compounds read low 1.03 | locus YIL073C, strain SPO22, active compounds read low 1.04 | locus YIL125W, strain kgd1, active compounds read low 1 | locus YIR030C, strain dcg1, active compounds read low 1 | locus YJL092W, strain hpr5, active compounds read low 0.991 | locus YJL095W, strain BCK1 (second series), active compounds read low 0.983 | locus YJL095W, strain BCK1, active compounds read low 1.02 and 1.06 | locus YJL115W, strain asf1, active compounds read low 0.979 | locus YJL129C, strain trk1, active compounds read low 1 | locus YJL134W, strain LCB3, active compounds read low 1.01 | locus YJL154C, strain vps35, active compounds read low 0.991 | locus YJL164C, strain tpk1, active compounds read low 0.995 | locus YJL166W, strain qcr8, active compounds read low 1.02 | locus YJL168C, strain set2, active compounds read low 0.997 | locus YJL187C, strain SWE1 (second series), active compounds read low 1.01 | locus YJL187C, strain SWE1, active compounds read low 0.998 | locus YJR043C, strain POL32, active compounds read low 1.01 | locus YJR066W, strain TOR1, active compounds read low 1.01 | locus YJR075W, strain HOC1, active compounds read low 1.02 | locus YKL009W, strain mrt4, active compounds read low 1.02 | locus YKL068W, active compounds read low 1 | locus YKL085W, strain MDH1 (second series), active compounds read low 1.01 | locus YKL085W, strain MDH1, active compounds read low 1.01 | locus YKL160W, strain elf1, active compounds read low 1.01 | locus YKR001C, strain vps1, active compounds read low 0.982 | locus YKR026C, strain gcn3, active compounds read low 1.07 | locus YKR091W, strain srl3, active compounds read low 1 | locus YLL001W, strain dnm1, active compounds read low 1.02 | locus YLL026W, active compounds read low 0.992 | locus YLL041C, strain sdh2, active compounds read low 0.999 | locus YLR027C, strain aat2, active compounds read low 0.993 | locus YLR039C, strain RIC1, active compounds read low 1 | locus YLR058C, strain SHM2, active compounds read low 1.01 | locus YLR102C, strain apc9, active compounds read low 0.997 | locus YLR113W, strain HOG1, active compounds read low 1.04 | locus YLR221C, strain rsa3, active compounds read low 0.991 | locus YLR258W, strain gsy2, active compounds read low 0.991 | locus YLR262C, strain YPT6 (second series), active compounds read low 0.975 | locus YLR262C, strain YPT6, active compounds read low 1.09 | locus YLR268W, strain sec22, active compounds read low 1.01 | locus YLR320W, strain mms22, active compounds read low 0.987 | locus YLR330W, strain CHS5, active compounds read low 1.01 | locus YLR342W, strain FKS1 (second series), active compounds read low 0.974 | locus YLR342W, strain FKS1, active compounds read low 1.01 | locus YLR357W, strain rsc2, active compounds read low 1.02 | locus YLR370C, strain arc18, active compounds read low 0.999 | locus YLR371W, strain rom2, active compounds read low 0.991 | locus YLR384C, strain iki3, active compounds read low 0.989 | locus YLR418C, strain cdc73, active compounds read low 0.994 | locus YML016C, strain PPZ1, active compounds read low 1.01 | locus YML032C, strain rad52, active compounds read low 1.01 | locus YML120C, strain ndi1, active compounds read low 0.997 | locus YML124C, strain tub3, active compounds read low 0.985 | locus YMR058W, strain fet3, active compounds read low 0.995 | locus YMR078C, strain ctf18, active compounds read low 0.994 | locus YMR125W, strain sto1, active compounds read low 0.998 | locus YMR129W, active compounds read low 0.988 | locus YMR205C, strain PFK2, active compounds read low 1 | locus YMR223W, strain ubp8, active compounds read low 0.997 | locus YMR231W, strain pep5, active compounds read low 1 | locus YMR263W, strain SAP30, active compounds read low 1 | locus YMR307W, strain GAS1, active compounds read low 0.969 | locus YNL067W, strain RPL9B, active compounds read low 1.01 | locus YNL071W, strain lat1, active compounds read low 0.984 | locus YNL153C, strain GIM3, active compounds read low 1 | locus YNL183C, strain NPR1, active compounds read low 1 | locus YNL209W, strain ssb2, active compounds read low 0.995 | locus YNL233W, strain BNI4, active compounds read low 1.02 | locus YNL248C, strain rpa49, active compounds read low 1.03 | locus YNL250W, strain rad50, active compounds read low 1 | locus YNL271C, strain bni1, active compounds read low 1 | locus YNL298W, strain CLA4, active compounds read low 0.984 | locus YNL307C, strain MCK1, active compounds read low 1.03 | locus YNL322C, strain KRE1 (second series), active compounds read low 1 | locus YNL322C, strain KRE1, active compounds read low 1.01 | locus YNR049C, strain mso1, active compounds read low 0.985 | locus YNR052C, strain pop2, active compounds read low 0.999 | locus YOL012C, strain htz1 1.31 | locus YOL147C, strain pex11, active compounds read low 1.01 | locus YOR001W, strain rrp6, active compounds read low 0.997 | locus YOR061W, strain CKA2, active compounds read low 1.02 | locus YOR069W, strain VPS5, active compounds read low 1.01 | locus YOR070C, strain gyp1, active compounds read low 0.999 | locus YOR080W, strain dia2, active compounds read low 1.01 | locus YOR083W, strain WHI5, active compounds read low 1.03 | locus YOR106W, strain vam3, active compounds read low 1 | locus YOR136W, strain idh2, active compounds read low 0.994 | locus YOR144C, strain elg1, active compounds read low 0.991 | locus YOR184W, strain ser1, active compounds read low 1.03 | locus YOR231W, strain MKK1, active compounds read low 1.05 | locus YOR265W, strain rbl2, active compounds read low 0.997 | locus YOR270C, strain vph1, active compounds read low 0.962 | locus YOR290C, strain snf2, active compounds read low 0.975 | locus YOR316C, strain cot1, active compounds read low 0.999 | locus YPL051W, strain arl3, active compounds read low 1.01 | locus YPL078C, strain atp4, active compounds read low 1.01 | locus YPL106C, strain sse1, active compounds read low 0.974 | locus YPL240C, strain hsp82, active compounds read low 0.993 | locus YPL241C, strain CIN2, active compounds read low 1.01 | locus YPL256C, strain CLN2, active compounds read low 1.05 | locus YPR119W, strain clb2, active compounds read low 1 | locus YPR141C, strain kar3, active compounds read low 1.03 | locus YPR163C, strain tif3, active compounds read low 1 | locus YPR167C, strain met16, active compounds read low 0.998 | strain wtn01, active compounds read low 0.976
